Measurements taken from PubChem BioAssay (NCATS).
Inconclusive results are not listed. Activity calls are given as the source filed them. The call rests on the fitted dose curve; in most records, active means well fitted curve in the direction sought with a large enough effect; inconclusive means small, poorly fitted or top-dose-only effect, or effect the other way, or another doubt; inactive means no such curve, though single readings can be large or run the other way.

experiment: qHTS Assay for Identification of Small Molecule Agonists for NFkB Signaling Pathway. (AID 624478); conditions: NFkB pathway reporter cell assay, agonist mode, cells co-stimulated with 10 pM TNF alpha; series mostly up to 46.1 µM;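 further: compounds tested together with TNF alpha at its EC50 of 10 pM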
Experimental: The TNF alpha/NFkB signaling pathway was assayed in NFkB-bla cells (Invitrogen), a ME-180 cervical carcinoma line containing a stably integrated beta-lactamase reporter gene controlled by a NFkB response element. This reporter is induced by TNF alpha at 10 pM EC50 and inhibited by the proteosome inhibitor MG-132 at approximately 100 nM IC50. The assay was screened at the EC50 of TNF alpha activation to identify activators of TNF alpha/NFkB signaling
Cells were trypsinized, washed in assay medium (AM, OPTI MEM with 0.5% fetal bovine serum, 0.1 mM nonessential amino acids, 1 mM sodium pyruvate, 10mM HEPES pH 7.3, 100U/ml penicillin, and 100 ug/ml streptomycin) and plated at 1000 cells/5 uL/well into black clear-bottom 1536 well plates. After an overnight incubation at 37 C and 5% CO2, 23 nL of compound were delivered by a pin tool, 1 uL of TNF alpha (10 pM final concentration in AM) was added and plates were incubated at 37 C for 5 hrs. One uL of LiveBLAzerTM detector mix (Invitrogen) was added, the plates incubated at room temperature for 2 hrs, and fluorescence intensity at 460 and 530 nm emission was measured at 405 nm excitation by an Envision (Perkin Elmer).

SMILES	outcome
CC(C)c1ccc2c(c1)c(SC(C)(C)C)c(CC(C)(C)C(=O)O)n2Cc1ccc(Cl)cc1	inactive
Cc1ccc(Nc2nccc(N(C)c3ccc4c(C)n(C)nc4c3)n2)cc1S(N)(=O)=O	inactive
COc1cc(Nc2c(C#N)cnc3cc(OCCCN4CCN(C)CC4)c(OC)cc23)c(Cl)cc1Cl	inactive
CCOC(=O)C(C)Oc1cccc2c(=O)n(CC(=O)Nc3ccc4c(c3)OCCO4)ccc12 (configuration not stated)	inactive
Nc1cccc2c1CN(C1CCC(=O)NC1=O)C2=O (configuration not stated)	inactive
COc1cc2c(N3CCN(C(=O)Nc4ccc(OC(C)C)cc4)CC3)ncnc2cc1OCCCN1CCCCC1	inactive
C[C@@H](N)C1CCC(C(=O)Nc2ccncc2)CC1 (some centres not stated)	inactive
CCOC(=O)C1=C(O)C(=O)N(Cc2ccccc2)C1	inactive
CCN(CCO)CCCC(C)Nc1ccnc2cc(Cl)ccc12 (configuration not stated)	inactive
Cc1cccc(C#Cc2ccccc2)n1	inactive
Cc1nc(Nc2ncc(C(=O)Nc3c(C)cccc3Cl)s2)cc(N2CCN(CCO)CC2)n1	inactive
Cc1cccc(-c2[nH]ncc2-c2ccc3ncccc3n2)n1	inactive
Nc1nc(Cl)nc2c1ncn2[C@H]1C[C@H](O)[C@@H](CO)O1	inactive
S=c1nc[nH]c2nc[nH]c12	inactive
Cc1ccc(NC(=O)c2ccc(CN3CCN(C)CC3)cc2)cc1Nc1nccc(-c2cccnc2)n1	inactive
CCN(CC)CCOc1ccc(Nc2ncc3cc(-c4c(Cl)cccc4Cl)c(=O)n(C)c3n2)cc1	inactive
CC(C)C[C@H](NC(=O)[C@H](Cc1ccccc1)NC(=O)c1cnccn1)B(O)O	inactive
